Here are results for eight compounds from PubChem BioAssay (NCI).

About 83,000 compounds went through this panel and 20% of them were active in at least one assay; those are over-represented in the sample as a whole.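 The endpoint reported here, percent growth, reads 100 for growth as untreated, 0 for no net growth and -100 for all cells dead.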 Values without a mark were called inactive. Calls of active or inactive are those of the source. Rule for the calls: active = growth percent below 10; inactive = the rest.

Assay in all cases: NCI-60 one-dose screen, 48 h (100 = growth as untreated, 0 = no growth, -100 = all killed)
Conditions in all cases: 10 µM unless noted

Assay [1] relates to SR leukemia.
The test system of assay [2] is RPMI-8226 leukemia.
The subject of assay [3] is OVCAR-8 ovarian.
In assay [4] the test system is OVCAR-5 ovarian.
The subject of assay [5] is OVCAR-4 ovarian.
For assay [6], the system named is SK-OV-3 ovarian.
Assay [7] deals with IGROV1 ovarian.
In assay [8] the test system is OVCAR-3 ovarian.
Assay [9] deals with HS 578T breast.
The test system of assay [10] is NCI/ADR-RES ovarian.
For assay [11], the system named is T-47D breast.
The test system of assay [12] is BT-549 breast.
For assay [13], the system named is MDA-MB-435 melanoma.
Assay [14] concerns SW-620 colon.
The subject of assay [15] is MCF7 breast.
In assay [16] the test system is HCT-116 colon.
The test system of assay [17] is HCC-2998 colon.
The test system of assay [18] is KM12 colon.

As for `O=C(Nc1cccnc1Nc1ccc(F)cc1)c1cn(Cc2cccc(Oc3ccccc3)c2)nn1`, the growth in [1] is 23.4%; in [2], 78.9%; in [3], 81.4%; in assay [4] it was 115%; in assay [5], 86.5%; in assay [6] it was 87.4%. In addition, the growth is 91.2% in assay [7]; 71.9% in [8]; 69.3% in [9]; 37.8% in [10]; 65.4% in [11]; 69.8% in assay [12]. Besides, the growth is -32.4% (active) in assay [13]; 56.5% in [14]; 40.1% in [15]; 68.8% in [16]; 84.8% in assay [17]; 55.9% in assay [18].

For the compound `Cn1cccc1C(=O)C1C(c2cccc([N+](=O)[O-])c2)C2C3CCCCC3CN2C12C(=O)Nc1ccc(Cl)cc12` (centres undefined), the growth was 5.9% (active) in assay [1]; 19.6% in assay [2]; 63.8% in assay [3]; 68.1% in assay [4]; 70.5% in assay [5]; 70.1% in [6]. Further, the growth in [7] is 8.94% (active); in [8], 70.2%; in assay [9], 55.7%; in assay [10], 51%; in assay [11], 36.7%; in assay [12], 53.6%. Moreover, the growth in [13] was 56.3%; in assay [14], 54.7%; in [15], 34.1%; in [16], 14.9%; in [17] it was 64.5%; in assay [18] it was 42.3%.

Turning to `O=C(/C=C/c1ccc(Cl)cc1)c1cccc(Nc2nc(Nc3ccccc3)nc(Nc3ccccc3)n2)c1`, the growth in [1] was 60.5%; in assay [2], -43.9% (active); in assay [3] it was 94.9%; in assay [4], 92.9%; in assay [5], 83.6%; in [6] it was 108%. Besides, the growth in assay [7] was 13.5%; in [8], 84.7%; in assay [9] it was 92.7%; in assay [10], 91.9%; in assay [11] it was 55.6%; in [12], 118%. Moreover, the growth in assay [13] is 102%; in assay [14], 98.8%; in assay [15] it was -16.9% (active); in assay [16], 29.5%; in assay [17], 88.8%; in assay [18], 86%.

For `O=C(O)c1ccc(-n2cc(/C=N/Nc3ccc(F)cc3)c(-c3cc4ccccc4oc3=O)n2)cc1`, the growth in assay [1] was 51.9%; in [2], 90.4%; in [3], 84.5%; in [4] it was 82.4%; in assay [5], 91.1%; in [6], 94.1%. Besides, the growth in assay [7] is 74%; in assay [8], 82.4%; in assay [9], 95.3%; in assay [10], 77.9%; in assay [11], 63.7%; in [12], 80%. For the same compound, the growth in [13] is 77.5%; in [14], 64.5%; in assay [15], 66.1%; in assay [16], 56.5%; in [17], 88.3%; in assay [18] it was 77.7%.

Turning to `CC1=Nc2cnc(Nc3ccc(OCCN4CCCCC4)cc3)nc2Nc2ccccc21`, the growth in [1] was 33.7%; in assay [2], 62.7%; in [3], 72.9%; in [4], 70.7%; in assay [5] it was 53%; in [6], 34.8%. For the same compound, the growth in assay [7] is 14.7%; in [8], 68.9%; in assay [9], 33.6%; in [10], 69.8%; in assay [11] it was 66.4%; in assay [12] it was 78.6%. The growth was 56.3% in [13]; 62.3% in assay [14]; 67.6% in assay [15]; 64.1% in [16]; 67% in assay [17]; 12.8% in [18].

Consider `CCn1c(=S)sc2c(Nc3ccc(F)cc3)nc(-c3cccnc3)nc21`, for which the growth in [1] is 95.6%; in [2] it was 88%; in assay [3], 43.7%; in assay [4], 85.8%; in [5], -12% (active); in assay [6], 56.6%. Also, the growth in [7] was 75.3%; in assay [8] it was 78.7%; in assay [9], 49%; in assay [10], 55.4%; in assay [11], 30.5%; in assay [12] it was 54.2%. In addition, the growth is 81.1% in assay [13]; 90.6% in assay [14]; 73.1% in assay [15]; 21.4% in assay [16]; 86.1% in [17]; 69.7% in assay [18].

On to `CC(C)NC1CCC(Nc2ccnc3cc(Cl)ccc23)CC1` (centres undefined), for which the growth in assay [1] was 84%; in [2], 76%; in [3], 91.7%; in assay [4], 104%; in assay [5] it was 79.5%; in assay [6], 93%. Moreover, the growth is 109% in [7]; 109% in [8]; 96.6% in assay [9]; 108% in assay [10]; 80.3% in assay [11]; 88.8% in assay [12]. Further, the growth is 96% in assay [13]; 91.7% in assay [14]; 93.3% in assay [15]; 76.6% in [16]; 101% in assay [17]; 110% in assay [18].

For the compound `COc1ccc(-c2ccc3cnc4sc(-c5ccc(OC)cc5)nc4c3n2)cc1`, the growth was 83.7% in [1]; 87.5% in assay [2]; 96.3% in [3]; 97.4% in assay [4]; 96.9% in [5]; 92.6% in [6]. The growth in assay [7] was 94%; in assay [8], 101%; in [9], 94.4%; in [10], 92.9%; in assay [11] it was 76.3%; in assay [12], 108%. Also, the growth is 101% in [13]; 112% in [14]; 78% in [15]; 94.5% in [16]; 93.1% in assay [17]; 89.1% in [18].
